The source of these data is PubChem BioAssay (NCATS).

Records with an inconclusive call do not appear. A call without a number means that no potency is given here. The source made the active and inactive calls. Calls come from the whole dose curve; as a rule, active = well fitted inhibition curve with a large enough effect; inconclusive = small, poorly fitted or top-dose-only effect; inactive = no such curve, though single readings can be large or run the other way.
Note: nearly all actives have a fitted effect of over 35% in size.
Potency is the fitted concentration of half-maximal effect.

A short description of one assay: BET inhibitor-based combinations targeting novel dependencies in MECOM-rearranged (r) AML: OCI-AML3 cell line (AID 2202232). Particulars: CellTiter-Glo luminescence, 48 h; Potency: OCI-AML3 viability; series mostly up to 46 µM. The essentials:
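Viability of cells (500 per well) is scored by luminescent CellTiter-Glo at 48 hr post-dosing. Eleven-point titrations are normalized to DMSO and empty controls and reduced to AUC values.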
On to `CC(C)C1CCC(C(=O)N[C@H](Cc2ccccc2)C(=O)O)CC1` (some centres not stated), for which the Potency entry is “inactive”.

In the case of `CN1CCN(CCCNc2ncc(Cl)c(-c3cc4c(C(=O)NC5CC5)cccc4s3)n2)CC1`, the Potency entry was “inactive”.

Turning to `NC[C@H]1O[C@H](O[C@H]2[C@H](O)[C@@H](O[C@H]3O[C@H](CO)[C@@H](O)[C@H](N)[C@H]3O)[C@H](N)C[C@@H]2N)[C@H](N)C[C@@H]1O`, the Potency result was “inactive”.

`OCCn1cc(-c2ccc3c(c2)CC/C3=N\O)c(-c2ccncc2)n1`: the Potency was 2350 nM (active).

For `Nc1nc(F)nc2c1ncn2[C@@H]1O[C@H](COP(=O)(O)O)[C@@H](O)[C@@H]1O`, the Potency is 20900 nM (active).

On to `CNS(=O)(=O)Nc1nccc(Cc2c(C)c3ccc(Oc4ncccn4)cc3oc2=O)c1F`, for which the Potency was 33.2 nM (active).

Turning to `C[C@@H](C(=O)Nc1ccc(Cl)cc1)C1CCC(c2ccnc3ccc(F)cc23)CC1` (some centres not stated), the Potency entry was “inactive”.

`C#Cc1cccc(Nc2ncnc3cc4c(cc23)OCCOCCOCCO4)c1`: the Potency entry was “inactive”.

In the case of `O=C(O)CC(C(=O)O)n1c(O)c(C2=c3cc(Br)ccc3=NC2=O)sc1=S` (configuration not stated), the Potency result was “inactive”.

On to `COc1cc([C@@H](CC(=O)O)c2ccc(C)c(CN3C[C@@H](C)Oc4ccccc4S3(=O)=O)c2)cc2nnn(C)c12`, for which the Potency entry is “inactive”.

As to `O=c1[nH]c(=O)n([C@H]2C[C@H](O)[C@@H](CO)O2)cc1F`, the Potency was 417 nM (active).

As for `CC[C@@H](Oc1cccc(CN(CCCOc2ccc(OC)cc2)c2nc3ccccc3o2)c1)C(=O)O`, the Potency result is “inactive”.

For the compound `CO[C@@]12[C@H](COC(N)=O)C3=C(C(=O)C(C)=C(N)C3=O)N1C[C@@H]1N[C@@H]12`, the Potency entry is “inactive”.

With `CN[C@@H](C)C(=O)N[C@@H]1C(=O)N(Cc2c(C)ccc3ccccc23)c2ccc(C#N)cc2N(C(C)=O)[C@H]1C`, the Potency entry was “inactive”.

As to `Cc1nc2ccc(CN(C)c3ccc(C(=O)N[C@@H](CCC(=O)O)C(=O)O)s3)cc2c(=O)[nH]1`, the Potency is 46.8 nM (active).

Consider `C#CCN(C)CC1=Cc2ccccc2Oc2ccccc21`, for which the Potency entry was “inactive”.

Consider `CC(=O)CC(c1ccccc1)c1c(O)c2ccccc2oc1=O` (configuration not stated), for which the Potency result is “inactive”.

For `O=C(Cc1ccccc1)Nc1nnc(CCSCCc2nnc(NC(=O)Cc3ccccc3)s2)s1`, the Potency was 468 nM (active).

On to `O=C(O)c1ccccc1-c1ccc(/C=c2\sc3nc4cc(Br)cnc4n3c2=O)o1`, for which the Potency entry is “inactive”.

As for `Clc1ccc(CCC(Cn2ccnc2)Sc2c(Cl)cccc2Cl)cc1` (configuration not stated), the Potency entry was “inactive”.

For `CN[C@@H]1[C@@H](O)[C@@H](O[C@@H]2[C@@H](O)[C@H](O[C@H]3O[C@H](CN)[C@@H](O)[C@H](O)[C@H]3O)[C@@H](N)C[C@H]2NC(=O)C(O)CN)OC[C@]1(C)O` (some centres not stated), the Potency result was “inactive”.

Regarding `Cc1cc(C)c(S(=O)(=O)N(CCc2cccc(Br)c2)Cc2ccc(-c3cccc(S(C)(=O)=O)c3)cc2)c(C)c1`, the Potency result was “inactive”.

On to `O=C(/C=C\n1cnc(-c2cc(C(F)(F)F)cc(C(F)(F)F)c2)n1)NNc1ccccn1`, for which the Potency was 833 nM (active).

As to `CNC(=O)[C@H](Cc1c[nH]c2ccccc12)NC(=O)[C@@H](CC(=O)NO)CC(C)C`, the Potency entry was “inactive”.

Consider `COc1ncc(Nc2ncc(C(C)N3CCN(S(C)(=O)=O)CC3)cc2-c2nc(C)nc(N)n2)cc1F` (configuration not stated), for which the Potency is 662 nM (active).

Consider `c1ccc2[nH]c(-c3cscn3)nc2c1`, for which the Potency entry was “inactive”.

For the compound `NC(=O)c1cc(F)cc2c1C(=O)N(C1CCN(C3CCC(F)(F)CC3)CC1)C2`, the Potency result is “inactive”.

With `CN1C(=O)[C@@H](NC(=O)c2cc(Cc3ccccc3)on2)COc2ccccc21`, the Potency result is “inactive”.

As for `C=CC(=O)N1CCC(CNc2ncnc(N)c2-c2ccc(Oc3ccccc3)cc2)CC1`, the Potency is 16600 nM (active).

Take `CC[C@H]1OC(=O)[C@H](C)C(=O)[C@H](C)[C@@H](O[C@H]2O[C@H](C)C[C@H](N(C)C)[C@H]2O)[C@](C)(OC)C[C@@H](C)C(=O)[C@H](C)[C@H]2N(CCCCn3cnc(-c4cccnc4)c3)C(=O)O[C@]12C`: the Potency result was “inactive”.

Take `Cc1ccc(C2=Nc3ccc(Cl)cc3OC2)cc1`: the Potency is 10500 nM (active).

A short description of the next assay: BET inhibitor-based combinations targeting novel dependencies in MECOM-rearranged (r) AML: HNT-34 cell line (AID 2202234). Particulars: HNT-34 AML viability, CellTiter-Glo luminescence, 48 h; series mostly up to 46 µM. The method in brief: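 Using pin-tool transfer, drugs were added in 11 doses to cells (500/well), incubated 48 hr, and assessed with CellTiter-Glo. Z-AUC is a mean-centring transformation applied separately to each screened line.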
On the technique in general: In ATP-based viability assays light output follows the ATP content of the culture.
For `O=C1CC(c2c[nH]c3ccc(F)cc23)C(=O)N1` (configuration not stated), the Potency result was “inactive”.

As to `Cc1[nH]nc2ncc(C(=O)N3CCC[C@H]3c3ccc(Cl)cc3)cc12`, the Potency entry is “inactive”.

As to `C#Cc1cccc(Nc2ncnc3cc4c(cc23)OCCOCCOCCO4)c1`, the Potency was 18600 nM (active).

As to `COc1cc([C@@H](CC(=O)O)c2ccc(C)c(CN3C[C@@H](C)Oc4ccccc4S3(=O)=O)c2)cc2nnn(C)c12`, the Potency result is “inactive”.

Regarding `O=c1[nH]c(=O)n([C@H]2C[C@H](O)[C@@H](CO)O2)cc1F`, the Potency is 5900 nM (active).

In the case of `Cc1nc2ccc(CN(C)c3ccc(C(=O)N[C@@H](CCC(=O)O)C(=O)O)s3)cc2c(=O)[nH]1`, the Potency entry is “inactive”.

Regarding `C#CCN(C)CC1=Cc2ccccc2Oc2ccccc21`, the Potency result was “inactive”.

With `CC(=O)CC(c1ccccc1)c1c(O)c2ccccc2oc1=O` (configuration not stated), the Potency result was “inactive”.

In the case of `O=C(Cc1ccccc1)Nc1nnc(CCSCCc2nnc(NC(=O)Cc3ccccc3)s2)s1`, the Potency result was “inactive”.

Consider `CN[C@@H]1[C@@H](O)[C@@H](O[C@@H]2[C@@H](O)[C@H](O[C@H]3O[C@H](CN)[C@@H](O)[C@H](O)[C@H]3O)[C@@H](N)C[C@H]2NC(=O)C(O)CN)OC[C@]1(C)O` (some centres not stated), for which the Potency entry was “inactive”.

In the case of `COc1ncc(Nc2ncc(C(C)N3CCN(S(C)(=O)=O)CC3)cc2-c2nc(C)nc(N)n2)cc1F` (configuration not stated), the Potency result was “inactive”.
